Drawing on PubChem BioAssay (NCI), this text covers growth for 14 compounds.

Compounds without any hit were thinned out: in the full panel of roughly 83,000, 20% have a hit.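 Compound tested at a single concentration for 48 hours in 96-well plates; a percent growth value below 10 was scored as active.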 The source made the active and inactive calls.

In this assay the test system is HL-60(TB) leukemia. Kind of assay: NCI-60 one-dose screen, 48 h (100 = growth as untreated, 0 = no growth, -100 = all killed). As to conditions: 10 µM unless noted.
Take `COc1ccc(-c2nn(-c3cccc(Cl)c3)cc2-c2cc(-c3ccc(Br)cc3)nc(N)n2)cc1`: the growth was 88.4% (inactive). The value for `C/C(=C\c1ccc(OCC(=O)O)c(Cl)c1Cl)[N+](=O)[O-]` was 79.8% (inactive).

In the case of `COc1ccc(/C=C/c2c(C(=O)/C=C/c3ccc(C(F)(F)F)cc3)c(C)nc3ccccc23)cc1`, the growth is -21.7% (active). In the case of `CCN1CCN(CC(=O)N2c3cccc4cccc(c34)N(C(=O)CN3CCN(CC)CC3)C2c2cn(-c3ccccc3)nc2-c2cccc([N+](=O)[O-])c2)CC1` it was -63.9% (active).

Turning to `CC(Sc1ccccc1)C(=O)O` (centres undefined), the growth was 143% (inactive). Turning to `CN(C)c1ccc(-c2nc3ncc(Br)cc3o2)cc1`, the growth was 85.8% (inactive). The value for `C=CC(=O)N[C@H](Cc1ccc(-c2cc(Cl)cc(Cl)c2)cc1)[C@H](O)[C@@H](O)C(=O)O` was 109% (inactive).

In the case of `C[C@@H](Nc1cc(F)cc(F)c1)c1cc(C(=O)N(C)C)cc2c(=O)cc(N3CCOCC3)oc12`, the growth was 40.9% (inactive). The value for `O=c1oc2c(cnc3ccccc32)cc1-c1cccc(Cl)c1` was 102% (inactive); that for `Cc1ccc[n+](CCC(N)=O)c1` was 86.6% (inactive). The value for `NC(=O)c1c(Nc2ccccc2)nn2cc(-c3nc4ccccc4s3)c(N)nc12` was 101% (inactive); that for `N=C(N)c1ccc(-c2ccc(-c3ccccc3)s2)cc1F` was -73.1% (active); that for `Cc1ccc(C(=O)Nc2ccc(CN3CCN(C)CC3)c(C(F)(F)F)c2)cc1C#Cc1cncc2ncccc12` was -65.1% (active). The value for `CCOC(=O)c1nn(C2CCCCO2)c2ccc(NS(=O)(=O)c3ccc(C)cc3)cc12` (centres undefined) was 97.6% (inactive).
